Laboratory results published in ChEMBL document CHEMBL3433997, “St. Jude Leishmania screening dataset” (2016).

Assays:
Assay type in all cases: functional
[1] = biological target: Solute carrier family 2, facilitated glucose transporter member 1 (Homo sapiens) (UniProt P11166); test: ST_JUDE_LEISH: Cytotoxicity at 2uM final concentration against transgenic Leishmania Mexicana promastigotes LmGLUT1 that are glucose transport deficient and complemented with the human glucose transporter GLUT1. Activity is measured by DNA content using SYBR green in vitro
Chain of Solute carrier family 2, facilitated glucose transporter member 1 (Homo sapiens) (P11166 whole entry): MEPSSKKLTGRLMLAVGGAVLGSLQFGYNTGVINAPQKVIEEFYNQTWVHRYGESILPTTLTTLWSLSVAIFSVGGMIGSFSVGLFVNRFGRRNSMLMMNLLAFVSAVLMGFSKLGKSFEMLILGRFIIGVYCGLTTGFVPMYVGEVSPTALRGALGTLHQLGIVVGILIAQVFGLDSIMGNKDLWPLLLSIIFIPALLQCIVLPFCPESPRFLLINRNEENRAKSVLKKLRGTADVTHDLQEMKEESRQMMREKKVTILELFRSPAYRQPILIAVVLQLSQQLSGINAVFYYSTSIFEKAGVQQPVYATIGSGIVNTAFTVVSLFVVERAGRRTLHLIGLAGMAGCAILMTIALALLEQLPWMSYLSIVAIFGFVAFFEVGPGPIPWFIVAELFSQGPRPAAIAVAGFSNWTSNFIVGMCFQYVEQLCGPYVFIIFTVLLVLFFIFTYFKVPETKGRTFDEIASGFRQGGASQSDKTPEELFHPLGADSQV

[2] = biological target: Hexose transporter 1 (Plasmodium falciparum) (UniProt O97467); test: ST_JUDE_LEISH: Cytotoxicity at 2uM final concentration against transgenic Leishmania Mexicana promastigotes LmPfHT that are glucose transport deficient and complemented with the Plasmodium falciparum hexose transporter. Activity is measured by DNA content using SYBR green in vitro
[3] = biological target: Glucose transporter (Leishmania mexicana) (UniProt O61059); test: ST_JUDE_LEISH: Cytotoxicity at 2uM final concentration against transgenic Leishmania Mexicana promastigotes LmGT2 that are glucose transport deficient and complemented with the L. Mexicana glucose transporter 2. Activity is measured by DNA content using SYBR green in vitro

SMILES | inhibition [1] [%] | inhibition [2] [%] | inhibition [3] [%]
COc1cccc(COCC(O)CN(CCc2ccccn2)C(=O)c2ccccc2F)c1 (stereo unspecified) | 2.13 | 2.79 | 2.65
COc1cc(C)cc(CN2CCC(Cc3ccccc3)CC2)c1O | 0.53 | 0.17 | 1.48
c1ccn2c(-c3ncnc(NCc4ccc5c(c4)CCO5)n3)cnc2c1 | 1 | 1.45 | 0.24
Cn1cc(C2CCN(CCCCNC(=O)c3ccc(C(=O)Nc4ccc(C#N)cc4)cc3)CC2)c2ccccc21 | 9 | 7.5 | 7
Cc1ccc(S(=O)(=O)NC2CCN(c3ccnc4cc(Cl)ccc34)C2)cc1 (stereo unspecified) | 3.79 | 3.39 | 4.19
O=C(/C=C/c1ccc(Cl)c(Cl)c1)NC1CCC(CN2CCC(c3cc4ccccc4[nH]3)CC2)CC1 (stereo unspecified) | 0.13 | 2.67 | 1.06
CC1CN(c2cnn(C/C=C/c3ccc(NC(=O)c4ccc5nonc5c4)cc3)c(=O)c2Cl)CC(C)N1 (stereo unspecified) | 4.72 | 4.17 | 3.26
O=C(Nc1ccc(C(=O)N2CCN(CCN3CCN(c4cccc(C(F)(F)F)c4)CC3)CC2)cc1)c1cc(Cl)cc(Cl)c1 | 3.84 | 0.79 | 2.52
COc1cccc(Nc2nccc(NCC(O)c3cccc(C(F)(F)F)c3)n2)c1 (stereo unspecified) | 4.86 | 5.48 | 1.78
CCOC(=O)c1ccc(NC(=O)NCCCC2CCCN(CCCCCNC(=O)/C=C/c3ccc(Cl)c(Cl)c3)C2)cc1 (stereo unspecified) | 1.46 | 1.66 | 0.52
O=C(/C=C/c1ccc(Cl)c(Cl)c1)NCCCCCN1CCCN(C(=O)Nc2ccc(Br)cc2)CC1 | 10.6 | 10.3 | 10.2
CNC(=O)C1Cc2c([nH]c3ccc(Cl)cc23)C2(CCN(CCc3ccccc3)CC2)N1 (stereo unspecified) | 3.32 | 0.71 | -2.87
